Dicer inh – inhibitors of Dicer pre-microRNA processing, primary screen, biochemical, cat-ELCCA, chemiluminescence. cat-ELCCA pre-miR-21 Dicer processing; active compounds read high. z-score at 25 µM. 6% of 47,000 active. AID 1347074, 2019; in the data active = z-score above about 3, passing the limit was not always enough;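 note: higher signal means more uncleaved substrate so more Dicer inhibition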
Target sequence (Q9UPY3 whole entry, looked up): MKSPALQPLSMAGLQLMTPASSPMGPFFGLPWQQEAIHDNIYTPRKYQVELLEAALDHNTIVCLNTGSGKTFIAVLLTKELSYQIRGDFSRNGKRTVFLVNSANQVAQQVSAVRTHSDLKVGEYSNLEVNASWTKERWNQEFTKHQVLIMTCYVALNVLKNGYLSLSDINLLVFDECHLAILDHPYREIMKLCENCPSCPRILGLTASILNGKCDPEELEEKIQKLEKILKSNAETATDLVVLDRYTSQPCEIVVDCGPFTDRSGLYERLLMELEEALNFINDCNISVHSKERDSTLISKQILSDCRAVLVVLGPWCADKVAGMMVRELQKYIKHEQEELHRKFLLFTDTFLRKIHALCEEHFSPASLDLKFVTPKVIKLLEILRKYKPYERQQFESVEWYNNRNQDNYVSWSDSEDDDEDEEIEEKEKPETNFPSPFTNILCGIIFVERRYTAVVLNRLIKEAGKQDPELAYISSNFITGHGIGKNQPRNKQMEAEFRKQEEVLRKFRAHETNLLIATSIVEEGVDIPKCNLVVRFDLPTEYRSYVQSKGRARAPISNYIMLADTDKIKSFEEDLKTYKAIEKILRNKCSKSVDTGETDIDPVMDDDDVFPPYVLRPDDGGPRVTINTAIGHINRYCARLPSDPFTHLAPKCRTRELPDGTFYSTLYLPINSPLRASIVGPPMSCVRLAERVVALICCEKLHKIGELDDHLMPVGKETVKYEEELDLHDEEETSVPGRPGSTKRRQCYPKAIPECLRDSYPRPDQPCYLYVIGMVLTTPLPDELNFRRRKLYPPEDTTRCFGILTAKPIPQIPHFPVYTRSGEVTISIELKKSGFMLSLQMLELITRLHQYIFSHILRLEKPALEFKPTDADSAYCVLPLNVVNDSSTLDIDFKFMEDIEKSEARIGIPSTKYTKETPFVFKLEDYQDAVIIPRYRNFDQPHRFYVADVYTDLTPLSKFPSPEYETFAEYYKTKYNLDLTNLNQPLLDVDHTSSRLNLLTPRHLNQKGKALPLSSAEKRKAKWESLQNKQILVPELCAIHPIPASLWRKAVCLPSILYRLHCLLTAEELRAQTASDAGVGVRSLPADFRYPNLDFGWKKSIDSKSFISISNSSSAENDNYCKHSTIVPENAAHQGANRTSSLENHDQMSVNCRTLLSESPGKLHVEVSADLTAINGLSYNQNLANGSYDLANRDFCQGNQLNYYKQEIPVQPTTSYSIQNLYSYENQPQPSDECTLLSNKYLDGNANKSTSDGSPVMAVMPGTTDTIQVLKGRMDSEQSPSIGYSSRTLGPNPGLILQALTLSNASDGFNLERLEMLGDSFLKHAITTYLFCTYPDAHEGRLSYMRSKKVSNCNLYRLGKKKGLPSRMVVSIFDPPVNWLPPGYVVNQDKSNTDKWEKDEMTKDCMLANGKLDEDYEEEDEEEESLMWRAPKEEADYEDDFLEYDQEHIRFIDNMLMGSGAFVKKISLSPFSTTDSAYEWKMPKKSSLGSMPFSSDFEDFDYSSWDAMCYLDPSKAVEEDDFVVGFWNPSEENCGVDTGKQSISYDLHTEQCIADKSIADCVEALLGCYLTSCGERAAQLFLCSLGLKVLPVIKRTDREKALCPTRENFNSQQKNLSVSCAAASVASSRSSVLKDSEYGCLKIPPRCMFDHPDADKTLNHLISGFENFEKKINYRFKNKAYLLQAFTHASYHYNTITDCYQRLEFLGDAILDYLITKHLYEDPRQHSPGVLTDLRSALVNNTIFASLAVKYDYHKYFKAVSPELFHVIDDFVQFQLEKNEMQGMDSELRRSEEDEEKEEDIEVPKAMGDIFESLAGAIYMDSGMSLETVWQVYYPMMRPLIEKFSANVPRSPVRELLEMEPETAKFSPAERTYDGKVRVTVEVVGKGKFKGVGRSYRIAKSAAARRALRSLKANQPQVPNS
A number is an active result; n = inactive. The sample as a whole holds a higher share of hits than the screen did.

SMILES	Dicer inh
O=C(NCc1ccc(S(=O)(=O)Nc2ccccc2Cl)s1)c1ccccc1	n
C=CCN(c1nc(C)c(Br)c(OC)n1)S(=O)(=O)c1ccc(C)cc1	3.6
FC(F)(F)c1c2c(nc3cc(C4CC4)nn13)-c1ccccc1CC2	n
CC1CN(c2nc3ccccc3nc2SCC(=O)NC2CCCCC2)CC(C)O1 (configuration not stated)	n
O=C(Cn1c(-c2ccccn2)nc2ccccc21)NCCCn1ccnc1	n
Cc1cc(C(=O)CC(Sc2ccccc2N)c2c(F)cccc2Cl)ccc1Cl (configuration not stated)	n
O=C1CC(c2ccccc2)Sc2nc(-c3cccc4ccccc34)nn21 (configuration not stated)	n
COc1cc(/C=N/NC(=O)c2sc(=S)n(C)c2N)ccc1O	3.8
Cc1nn(-c2ccccc2)cc1/C=N/Nc1nc2ccccc2s1	n
COC(=O)c1ccc2c(c1)C1C=CCC1[C@@H](c1ccc(C(=O)O)cc1)N2 (some centres not stated)	n
CO/C(N)=N/C(=S)Nc1ccccc1	n
Cn1ccnc1SCC(=O)Nc1nc(-c2ccc(F)cc2)cs1	n
Cn1cccc1CNCCc1ccc(S(N)(=O)=O)cc1	n
Cc1cccn2cc(-c3cccc(S(=O)(=O)N4CC(C)OC(C)C4)c3)nc12 (configuration not stated)	n
Cc1cc(C)c(CN2C(=O)C(=O)c3ccccc32)cc1CN1C(=O)C(=O)c2ccccc21	3.6
O=C(/C=C/Sc1ccc(Cl)cc1)c1cccc2ccccc12	n
Cc1onc(-c2ccccc2)c1CSc1n[nH]c(=O)n1Cc1ccco1	n
Cc1ccc(S(C)(=O)=NC(=O)c2ccc(C(C)(C)C)cc2)cc1 (configuration not stated)	n
Cc1cc(C)nc(SCC(=O)N2CCc3ccccc3C2)n1	n
Cc1cccc2nc(-c3cccs3)oc(=O)c12	n
CCCCC(=O)N(c1ccc2oc(=O)sc2c1)S(=O)(=O)c1ccc(OC)c(OC)c1	3.9
CCOC(=O)CSc1sc(C(=O)OCC)c(-c2ccc(Cl)cc2)c1C#N	n
CCSCCOC(=O)C1=C(C)NC2=C(C(=O)CC(c3cccs3)C2)C1c1ccc2c(c1)OCO2 (configuration not stated)	n
S=c1c2ccccc2[nH]c2ccccc12	n
Cc1onc(-c2ccccc2)c1C(=O)NNC(=O)c1ccc(-n2c(C)ccc2C)cc1	3.1
SMILES	Dicer inh
Cc1c(Cc2ccc(Cl)cc2)c(NCCCn2ccnc2)n2c(nc3ccccc32)c1C#N	4.4
O=C1c2cccc3cc([N+](=O)[O-])cc(c23)C(=O)N1CCO	n
CCCCCOc1ccc(C2c3c(oc4ccccc4c3=O)C(=O)N2c2nccs2)cc1 (configuration not stated)	n
COc1cccc(C2Nc3ccccc3NC3=C2C(=O)CC(c2ccc(OC)c(OC)c2)C3)c1 (configuration not stated)	n
CC1=CCC2C(=O)N(c3ccc(N4CCOCC4)cc3)C(=O)C2C1 (configuration not stated)	n
Cc1nc(-c2ccccn2)[nH]c(=O)c1Cl	n
Cc1nnc2sc(-c3cc(N)ccc3Cl)nn12	n
NCCNc1cccc2c(S(=O)(=O)O)cccc12	n
COc1cccc(-c2nc(=S)c3c(n2CCCN(C)C)CCCC3)c1	n
O=C(Nc1ccccc1)N1c2ccccc2CCc2ccccc21	n
Cc1ccc(-c2csc3nc(-c4cccs4)oc(=O)c23)cc1	5.4
OC[C@H]1O[C@@H](Oc2ccccc2)[C@H](O)[C@@H](O)[C@@H]1O	n
COc1ccc(-n2c(/C=C/c3cn(C)c4ccccc34)nc3ccccc3c2=O)cc1	n
Cc1ccc(S(=O)(=O)N(C(=O)c2ccncc2)c2ccc3oc(=O)sc3c2)c(C)c1	7.7
O=C(Nc1c(C(=O)c2ccc(F)cc2)oc2ccccc12)c1ccccc1	n
O=C1CSC(=S)N1Cc1ccco1	n
Cc1ccc(C2CC(=O)C3=C(C2)Nc2ccccc2N(C(=O)C2CC2)C3c2ccco2)cc1 (configuration not stated)	n
CCCCC1(COC(=O)Nc2cccc(Cl)c2)C(=O)N(c2ccccc2)N(c2ccccc2)C1=O	n
Cc1nc(-c2ccc(S(=O)(=O)N3CCCCCC3)s2)cs1	n
C=CCNC(=S)NNC(=O)c1ccc(S(=O)(=O)N(CCC)CCC)cc1	n
Cc1cc(OC(=O)c2cccs2)c(Cl)c(C)c1Cl	n
COc1ccc(C2C(C(=O)OC(C)C)=C(C)NC3=C2C(=O)CC(c2ccccc2OC)C3)cc1OC (configuration not stated)	n
O=C(CC1CC(=O)Oc2ccccc21)Nc1nccs1 (configuration not stated)	3.8
O=C(CCSc1nc(-c2ccc3c(c2)OCO3)cc(C(F)(F)F)n1)N1CCCC1	n
CCCCn1c(-c2ccc(N)cc2)nc2ccccc21	n
SMILES	Dicer inh
Cc1ccc(S(=O)(=O)Nc2ccc(N(C)S(=O)(=O)c3ccc(C)cc3)cc2)cc1	n
CCCCN1COc2c(cc(Cl)c3cccnc23)C1	n
CCOC(=O)Cc1csc(NC(=O)CSCC(=O)O)n1	n
O=C(CC(C(=O)O)C1CCCO1)NC1CCCCC1 (configuration not stated)	n
Cc1nn(-c2ccccc2)nc1C(=O)N1CCC(O)(c2ccc(Cl)cc2)CC1	n
CCOC(=O)c1sc(NC(C)=O)nc1C	4.3
CCCCOc1c(Nc2cccc(OC)c2)c(=O)c1=O	n
COc1ccc(C(=O)N2CCSC2=S)cc1OC	3.5
O=C1OC(c2ccccc2)=N/C1=C\c1ccc(/C=C2\N=C(c3ccccc3)OC2=O)cc1	n
CSc1nnc2c(n1)OC(C1CC=C(C)CC1)Nc1ccccc1-2 (configuration not stated)	3.21
COC(=O)/C(C#N)=C/c1ccc(OC)c(Br)c1	n
COc1ccc(N2C(=O)CC(Sc3nc4c(cc3C#N)CCCC4)C2=O)cc1 (configuration not stated)	n
Cc1ccc(OCc2nc3c4c5c(sc4ncn3n2)CCCC5)cc1	n
CCOC(=O)C(=CNc1ccc(C(=O)OC)o1)C(=O)OCC	n
COc1ccc(OC)c(C2Nc3ccc4ccccc4c3C3=C2C(=O)CC(C)(C)C3)c1 (configuration not stated)	n
CCOC(=O)Cn1c(=O)c2ccsc2c2c(C#N)c(SC)sc21	n
Cc1ccccc1CN1C(=O)C(O)(CC(=O)c2ccc3c(c2)OCCO3)c2cc(Cl)ccc21 (configuration not stated)	n
O=c1oc(/C=C/c2ccco2)nc2ccccc12	18
CCOC(=O)c1c(C)n(C)c2cc(-c3ccc(Cl)cc3)c(O)cc12	n
COC(=O)/C(=C/N(C)C)NC(=O)c1ccccc1	n

From PubChem
